Only a selection was taken, and hits are over-represented in it overall.
Artemis endo inh – blocks endonuclease activity of human Artemis | Q96SD1 | recombinant Artemis, quenched FAM hairpin cleavage fluorescence | inhibition, % at 10 µM | 30,000 compounds, 0.78% hits;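 active = at 10 µM dose, at least 30% inhibition, measured as corrected fluorescence normalized to stimulator and neutral control wells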
Target sequence (Q96SD1 whole entry, looked up): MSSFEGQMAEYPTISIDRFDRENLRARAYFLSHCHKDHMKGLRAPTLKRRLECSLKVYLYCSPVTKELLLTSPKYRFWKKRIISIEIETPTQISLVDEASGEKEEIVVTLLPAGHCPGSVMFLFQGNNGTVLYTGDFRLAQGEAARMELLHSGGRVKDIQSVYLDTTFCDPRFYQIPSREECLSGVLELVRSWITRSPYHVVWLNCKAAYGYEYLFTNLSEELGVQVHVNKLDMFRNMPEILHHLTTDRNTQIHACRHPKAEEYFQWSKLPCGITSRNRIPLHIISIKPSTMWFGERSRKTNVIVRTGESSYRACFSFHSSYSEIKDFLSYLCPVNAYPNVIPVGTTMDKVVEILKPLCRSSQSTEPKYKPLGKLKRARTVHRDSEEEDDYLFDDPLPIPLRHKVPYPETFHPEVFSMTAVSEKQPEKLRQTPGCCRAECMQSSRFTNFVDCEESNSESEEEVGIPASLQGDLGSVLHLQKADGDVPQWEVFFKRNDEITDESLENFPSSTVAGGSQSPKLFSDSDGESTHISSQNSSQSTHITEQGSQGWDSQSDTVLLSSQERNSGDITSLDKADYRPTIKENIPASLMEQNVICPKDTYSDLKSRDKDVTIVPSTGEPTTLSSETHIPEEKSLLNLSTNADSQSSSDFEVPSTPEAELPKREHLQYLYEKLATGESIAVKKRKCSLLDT
* marks the source's active call; other numbers are inactive results.

SMILES | Artemis endo inh
COC(=O)C(CC(=O)c1ccc(Cl)cc1)c1ccc(C(C)C)cc1 (stereo not drawn) | 0
CC1CCc2nc(NC(=O)CN3CCOCC3)sc2C1 (stereo not drawn) | 7
c1ccc(-c2cn3nc4c(nc3n2)CCCC4)cc1 | 34*
Cc1c(C)n(C(=O)CSc2ncn[nH]2)c2ccccc12 | -1
CCCS(=O)(=O)N1CCC(C(=O)NCCN(C)Cc2ccccc2)CC1 | -2
CCCN(CC1CC1)c1nc(N)c2c(N)nc(OC)cc2c1C#N | 49*
CCN1CCc2c(sc(NC(=S)NC(=O)c3ccccc3)c2C#N)C1 | 1
Cc1ccc(NC(=O)NNC(=O)Cn2nc(-c3ccccc3)c(-c3ccccc3)c(C#N)c2=O)cc1 | 9
Cc1sc2c(=O)n3c(nc2c1C(=O)NC1CCCCC1)CCCCC3 | 2
CC1CN(c2ccc(Oc3ccccc3)cc2)c2nc3c(c(=O)[nH]c(=O)n3C)n2C1 (stereo not drawn) | 2
O=C(Nc1cccc2nsnc12)c1ccc(-c2cccc(Cl)c2)o1 | 46*
CC(=O)C(Sc1nc(N2CCOCC2)nc(N2CCOCC2)n1)C(=O)Nc1ccccc1 (stereo not drawn) | 3
N#CCCN(C1CCCCC1)S(=O)(=O)CCOc1ccccc1 | -6
O=C(OCn1nnc2ccccc2c1=O)c1ccc2ccccc2n1 | -7
COc1ccc(C(=O)c2c[nH]c(C(=O)NCc3cccs3)c2)cc1 | -6
COc1ccc(-c2nnc(SCC(=O)Nc3sc4c(c3C#N)CCC4)n2CC2CCCO2)cc1 (stereo not drawn) | 42*
CCCCn1c2nc3ccccc3nc2c2c(=O)n(CCC)cnc21 | 7
Cc1ccc(C(=O)C(C(=O)/C=C/c2ccccc2)=C2SCCCS2)cc1 | 6
C=CCn1c(=O)c(C(=O)Nc2cccnc2)c(O)c2ccccc21 | 16
Cc1[nH]c2ccccc2c1C(c1ccccn1)c1c(C)[nH]c2ccccc12 | -4
O=C(Nc1nc(-c2cccs2)c(-c2ccccc2)s1)c1ccco1 | 11
COc1ccc(C2CC2/C(=N/OC(=O)c2cccs2)c2ccccc2)cc1 (stereo not drawn) | 3
COc1cccc(-c2nnc(SCC(=O)N3CCOCC3)o2)c1 | 2
CCOC(=O)C1=C(N)c2ccccc2CC1C(C)C (stereo not drawn) | -8
CCn1c(SCC(=O)c2ccc(F)cc2)nnc1-c1ccoc1C | 6
SMILES | Artemis endo inh
COc1c(N)c2ccccc2[nH]c1=O | -1
CC(C(=O)O)N1C(=O)/C(=C/C=C/c2ccco2)SC1=S (stereo not drawn) | 40*
O=c1cc(-c2ccccc2)nc2nc(-c3ccccc3)[nH]n12 | 5
O=c1cc2[nH]c3ccccc3c(=O)n2nc1-c1ccccc1 | 18
CCOc1ccccc1-n1c(SCC(=O)NC2CCCC2)nnc1-c1ccoc1C | -1
O=c1[nH]c2ccccc2n2c(-c3ccncc3)nnc12 | -8
COc1ccc(-n2c(SCC(=O)Nc3sc4c(c3C#N)CCCC4)nnc2-c2ccccc2OC)cc1 | 14
CCc1ccc(/C=C/C(=O)c2c(C)cc(C)[nH]c2=O)cc1 | 2
CCN1CCc2nc(NC(=O)CC(c3ccccc3)c3ccccc3)sc2C1 | 39*
CCC(=O)N(C)/C=C1\Sc2ccccc2C1=O | -2
CCOc1nc(NCc2ccco2)nc(Nc2ccc(OC)cc2)n1 | 5
Cc1cccc(Nc2ncc3c(n2)CC(c2ccco2)CC3=O)c1 (stereo not drawn) | 7
COc1cc(COCC(O)CN2CCOCC2)cc(OC)c1OC (stereo not drawn) | 1
CCOC(=O)C(NC=O)(NC(C)(C)C)C(=O)OCC | 3
CCc1ccc2[nH]c(=O)c(CN(Cc3ccccc3)Cc3nnnn3Cc3ccco3)cc2c1 | 21
Cc1cc(C)c(C(N)=O)c(Nc2ccc3c(c2)OCCO3)n1 | -4
COc1ccc(NC(=O)CSc2nc(C)cc(C)n2)cc1 | 0
O=C(Cc1ccsc1-c1ccccc1)NO | 64*
O=C1c2ccccc2C(=O)c2c1ccc(C(=O)N1CCCCC1)c2NCCO | 2
Cc1ccc(CNC(=O)c2cc3c(=O)n4ccccc4nc3n(Cc3ccco3)c2=N)cc1 | 41*
O=C(Cc1ccccc1)Nc1ccc(N2CCCC2)cc1 | 59*
CC1(C)CC(=O)C2(CC3=C(CC(C)(C)CC3=O)O2)C(=O)C1 | -9
CCOc1ccc(/C(O)=C2\C(=O)C(=O)N(c3cc(C)on3)C2c2ccccc2OC)cc1 (stereo not drawn) | 3
COC(=O)c1cc(C#N)c(Oc2ccc(F)cc2)nc1C | 3
Cc1cc(/C=C2\SC(=Nc3ccccc3)NC2=O)c(C)n1-c1ccc(S(N)(=O)=O)cc1 | 19
SMILES | Artemis endo inh
COc1ccc(OC)c(S(=O)(=O)NCC2CCCO2)c1 (stereo not drawn) | 45*
CC(C)n1c(=N)c(C(=O)NCCc2ccccc2)cc2c(=O)n3ccccc3nc21 | 2
O=C(NC1CCCCCC1)C1CCCN(S(=O)(=O)c2cccs2)C1 (stereo not drawn) | 5
N#Cc1cc2sc3nnc(-c4ccncc4)n3c2cc1C#N | 10
Cc1cc(C)c(S(=O)(=O)c2ccccc2)c(OC(=O)c2cc(F)c(F)cc2Cl)n1 | -7
CCN(CC)C(=O)C(=O)N/N=C/c1cccs1 | 53*
COc1ccc(-c2c(C#N)c(SCC(=O)Nc3ccccc3)nc3c2CCCC3)cc1 | 12
CC1CCc2c(sc(N)c2C(=O)OC(C)C)C1 (stereo not drawn) | 6
O=c1cc(-c2ccccc2)nc(N2CCN(Cc3ccc4c(c3)OCO4)CC2)[nH]1 | 7
Cc1c(Cl)cccc1Nc1nc(N)nc(CN2CCCCCC2)n1 | 4
CCOC(=O)C(O)(C1C(=O)CC(C)(C)CC1=O)C(F)(F)F (stereo not drawn) | 9
Cc1sc2nc(SCc3nc(-c4ccccc4)no3)n(-c3ccccc3)c(=O)c2c1C | -9
CCCOc1ccc(-c2nc(OC)c3ccccc3n2)cc1 | 2
N#Cc1c(NCCN)nc(-c2ccccc2)c2c1CCCC2 | 8
Cc1ccc(CNS(=O)(=O)NCc2ccccc2)cc1 | -4
CCOC(=O)/C(C#N)=C1/C=Cc2ccccc2N1CC | 0
COc1cc(/C=N/NC(=O)c2cnn3c(C)cc(-c4ccccc4)nc23)ccc1O | 10
CCOc1ccc(S(=O)(=O)N(CC(=O)N/N=C/c2ccc(-c3ccc([N+](=O)[O-])cc3)o2)c2ccccc2)cc1 | 27
COCCOc1ccc(C(F)(F)F)cc1Nc1nc2ccccc2o1 | 8
COc1ccc(C(=O)/C=C/N(C)C)cc1OC | 3
CCC(=O)N1CCN(c2ccc(NC(=S)NC(=O)c3cccc([N+](=O)[O-])c3)cc2)CC1 | -3
COc1cccc(/C=N/n2c(C)nc3ccccc3c2=O)c1O | -2
O=C(Nc1cccc2nsnc12)c1ccc2c(c1)OCO2 | 2
CC(C)(C)c1ccc(OCCNC(=O)c2ncn[nH]2)cc1 | 2
COc1cccc(/C=N/NC(=O)c2c(-c3ccccc3)noc2C)c1O | 7
SMILES | Artemis endo inh
C=CCSc1nnc(-c2cc3c(s2)-c2ccccc2CC3)o1 | 1
Cc1noc(C)c1CSc1nc2ccccc2c(=O)n1-c1ccccc1 | 0
COc1cccc(N=Nc2c(N)[nH]n3c(=O)cc(-c4ccccc4)nc23)c1 | 36*
CCn1c(SCC(=O)c2ccc(O)c(O)c2)nnc1-c1ccccc1 | 13
COc1ccc2c3c(cccc13)N(C)N=C2C | 58*
c1ccc(N2CCN(c3nc(NCc4ccco4)c4ccccc4n3)CC2)cc1 | 25
O=C(Nc1ccc(Br)cn1)C1CCCN1S(=O)(=O)c1ccccc1 (stereo not drawn) | -1
O=C(CCCc1ccccc1)Nc1cccnc1 | -5
CC(C)(C)C(=O)COC(=O)CNC(=O)c1ccc(Oc2ccccc2)cc1 | 4

Screens from PubChem BioAssay.
